The record followed here is article PMC7862700, “An all-to-all approach to the identification of sequence-specific readers for epigenetic DNA modifications on cytosine”.

Experiment in all cases: DAPPL (digital affinity profiling via proximity ligation, sequencing); 10 mM Tris-HCl pH 7.5, 50 mM NaCl, 1 mM DTT, 4% glycerol, room temperature, 30 min; GST-TFs on glutathione beads, 16-mer random dsDNA library, 0.1% formaldehyde crosslink after washing; high values mean tight binding
Settings in all cases: protein: recombinant; tags: N-terminal GST; dsDNA, one strand shown

Test [1] has as its target T1, FLI1 (Homo sapiens, UniProt Q01543 1-452).
T1 sequence: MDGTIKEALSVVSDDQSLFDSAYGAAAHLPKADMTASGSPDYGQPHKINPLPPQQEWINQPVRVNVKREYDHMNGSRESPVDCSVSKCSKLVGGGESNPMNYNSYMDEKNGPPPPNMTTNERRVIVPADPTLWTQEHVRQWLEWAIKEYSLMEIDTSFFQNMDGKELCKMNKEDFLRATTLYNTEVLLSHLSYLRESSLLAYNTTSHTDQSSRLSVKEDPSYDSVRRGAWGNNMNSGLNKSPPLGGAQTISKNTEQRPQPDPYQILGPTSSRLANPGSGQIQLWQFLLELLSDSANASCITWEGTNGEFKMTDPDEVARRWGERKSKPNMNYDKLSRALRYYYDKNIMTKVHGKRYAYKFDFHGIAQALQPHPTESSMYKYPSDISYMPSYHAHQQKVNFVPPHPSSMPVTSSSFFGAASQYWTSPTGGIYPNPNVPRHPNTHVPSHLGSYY
The procedure, abridged: (§1)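 Each value of binding signal is a hexamer's read frequency for a factor divided by the same hexamer's frequency in the tag-only sample. Barcoded, bead-captured GST fusions of human transcription factors made in yeast were pooled with that sample and incubated with 200 nmole of a random double-stranded 16-mer DNA library in Tris/NaCl/DTT/glycerol buffer at room temperature for 30 min. Washing, 0.1% formaldehyde crosslinking, proximity ligation, PCR and Illumina NextSeq500 sequencing followed.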

Test [2] addresses T2, ELK1 (Homo sapiens, UniProt P19419 1-428).
T2 sequence: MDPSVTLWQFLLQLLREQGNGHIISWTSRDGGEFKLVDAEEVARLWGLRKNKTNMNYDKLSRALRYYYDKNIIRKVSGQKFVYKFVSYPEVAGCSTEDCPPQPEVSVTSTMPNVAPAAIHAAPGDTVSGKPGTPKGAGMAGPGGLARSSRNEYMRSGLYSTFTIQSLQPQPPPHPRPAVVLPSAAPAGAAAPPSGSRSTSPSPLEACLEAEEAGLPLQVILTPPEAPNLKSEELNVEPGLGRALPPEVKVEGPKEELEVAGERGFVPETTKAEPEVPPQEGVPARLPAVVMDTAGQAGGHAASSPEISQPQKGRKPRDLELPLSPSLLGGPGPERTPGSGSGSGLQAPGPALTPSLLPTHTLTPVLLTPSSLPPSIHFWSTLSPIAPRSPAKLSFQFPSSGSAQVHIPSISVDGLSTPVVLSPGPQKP
The gist of the method: as §1

Test [3] addresses T3, ERG (Homo sapiens, UniProt P11308 1-479).
T3 sequence: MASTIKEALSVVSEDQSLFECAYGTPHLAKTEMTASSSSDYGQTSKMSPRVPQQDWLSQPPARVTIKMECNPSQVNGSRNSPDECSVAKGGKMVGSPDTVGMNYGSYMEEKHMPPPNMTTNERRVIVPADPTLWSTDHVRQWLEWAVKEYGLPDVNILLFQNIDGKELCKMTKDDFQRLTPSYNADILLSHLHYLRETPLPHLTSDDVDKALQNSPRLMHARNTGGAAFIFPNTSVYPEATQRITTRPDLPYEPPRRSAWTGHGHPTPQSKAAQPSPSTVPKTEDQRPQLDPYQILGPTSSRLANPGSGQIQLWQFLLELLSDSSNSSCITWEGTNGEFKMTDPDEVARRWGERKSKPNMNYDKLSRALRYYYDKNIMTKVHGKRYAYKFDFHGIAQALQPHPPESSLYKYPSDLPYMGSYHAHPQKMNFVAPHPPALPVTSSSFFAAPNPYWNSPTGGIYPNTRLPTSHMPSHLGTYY
The procedure, abridged:
as §1

The target in test [4] is ELF1 (Homo sapiens, UniProt P32519 1-619). The procedure, abridged: as §1
ELF1, sequence (P32519 whole entry): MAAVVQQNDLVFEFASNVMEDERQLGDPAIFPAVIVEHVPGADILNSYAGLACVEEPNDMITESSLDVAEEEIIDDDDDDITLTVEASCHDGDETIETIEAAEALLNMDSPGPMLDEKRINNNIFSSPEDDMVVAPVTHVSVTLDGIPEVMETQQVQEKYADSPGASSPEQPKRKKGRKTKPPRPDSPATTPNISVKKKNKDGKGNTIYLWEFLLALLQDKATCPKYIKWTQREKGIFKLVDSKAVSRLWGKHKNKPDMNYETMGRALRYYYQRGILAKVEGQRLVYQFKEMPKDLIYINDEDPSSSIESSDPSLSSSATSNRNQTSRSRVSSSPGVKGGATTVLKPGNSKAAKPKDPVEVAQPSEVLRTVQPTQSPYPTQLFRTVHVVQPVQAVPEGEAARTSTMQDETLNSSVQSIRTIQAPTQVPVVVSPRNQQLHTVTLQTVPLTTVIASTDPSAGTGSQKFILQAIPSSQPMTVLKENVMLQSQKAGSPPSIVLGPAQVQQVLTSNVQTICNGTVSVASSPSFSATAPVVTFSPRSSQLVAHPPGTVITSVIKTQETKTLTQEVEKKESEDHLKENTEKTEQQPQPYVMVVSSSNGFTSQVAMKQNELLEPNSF
Test [5] concerns the target T4, EHF (Homo sapiens, UniProt Q9NZC4 1-300).
T4 sequence: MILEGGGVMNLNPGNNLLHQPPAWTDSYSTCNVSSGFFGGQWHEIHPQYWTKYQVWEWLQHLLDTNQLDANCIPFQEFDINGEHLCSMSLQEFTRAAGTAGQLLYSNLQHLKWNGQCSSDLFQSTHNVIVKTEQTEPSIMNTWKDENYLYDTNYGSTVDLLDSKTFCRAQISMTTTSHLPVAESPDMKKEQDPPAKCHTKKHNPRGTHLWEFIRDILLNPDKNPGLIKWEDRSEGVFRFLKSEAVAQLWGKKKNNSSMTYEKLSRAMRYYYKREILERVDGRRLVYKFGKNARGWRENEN
The gist of the method:
as §1

Test [6] deals with T5, ELK3 (Homo sapiens, UniProt P41970 1-407).
T5 sequence: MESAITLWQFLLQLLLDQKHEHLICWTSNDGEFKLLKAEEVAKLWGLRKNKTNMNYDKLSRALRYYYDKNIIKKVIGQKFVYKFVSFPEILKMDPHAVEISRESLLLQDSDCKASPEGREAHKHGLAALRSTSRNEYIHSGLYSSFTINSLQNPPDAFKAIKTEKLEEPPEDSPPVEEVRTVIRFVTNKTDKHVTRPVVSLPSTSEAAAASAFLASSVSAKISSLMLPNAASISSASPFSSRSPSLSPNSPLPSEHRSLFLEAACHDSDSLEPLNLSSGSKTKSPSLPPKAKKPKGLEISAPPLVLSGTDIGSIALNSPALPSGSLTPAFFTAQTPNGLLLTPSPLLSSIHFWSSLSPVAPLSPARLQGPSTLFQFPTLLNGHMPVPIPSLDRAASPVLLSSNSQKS
The gist of the method: as §1

Test [7] concerns the target T6, FEV (Homo sapiens, UniProt Q99581 1-238).
T6 sequence: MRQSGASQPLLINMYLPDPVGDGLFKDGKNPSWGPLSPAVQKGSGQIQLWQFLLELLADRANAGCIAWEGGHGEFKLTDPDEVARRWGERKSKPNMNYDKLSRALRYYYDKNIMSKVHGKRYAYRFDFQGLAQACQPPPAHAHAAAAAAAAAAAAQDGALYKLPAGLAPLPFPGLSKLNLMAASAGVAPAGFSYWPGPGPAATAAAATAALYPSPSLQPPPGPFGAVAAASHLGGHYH
The procedure, abridged:
as §1

The target of test [8] is ETV1 (Homo sapiens, UniProt P50549 1-477). The procedure, abridged:
as §1

In test [9] the target is T7, ERF (Homo sapiens, UniProt P50548 1-548).
T7 sequence: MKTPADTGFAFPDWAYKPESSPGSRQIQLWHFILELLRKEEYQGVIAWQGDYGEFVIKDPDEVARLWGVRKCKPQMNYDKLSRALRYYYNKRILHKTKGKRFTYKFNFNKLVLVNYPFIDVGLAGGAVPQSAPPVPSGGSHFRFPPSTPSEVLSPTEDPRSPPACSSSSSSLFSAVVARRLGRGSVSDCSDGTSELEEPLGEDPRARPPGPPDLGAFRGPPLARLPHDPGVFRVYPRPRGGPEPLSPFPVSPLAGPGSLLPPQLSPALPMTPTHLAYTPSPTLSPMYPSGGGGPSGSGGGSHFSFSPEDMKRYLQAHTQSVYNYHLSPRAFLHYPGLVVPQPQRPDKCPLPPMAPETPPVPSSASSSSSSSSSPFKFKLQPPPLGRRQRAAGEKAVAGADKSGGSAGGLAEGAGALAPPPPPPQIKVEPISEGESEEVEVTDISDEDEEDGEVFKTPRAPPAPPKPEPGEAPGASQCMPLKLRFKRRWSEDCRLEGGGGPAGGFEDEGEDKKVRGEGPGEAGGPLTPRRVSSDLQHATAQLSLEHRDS
The procedure, abridged:
as §1

Test [10] addresses T8, ETV3L (Homo sapiens, UniProt Q6ZN32 1-361).
T8 sequence: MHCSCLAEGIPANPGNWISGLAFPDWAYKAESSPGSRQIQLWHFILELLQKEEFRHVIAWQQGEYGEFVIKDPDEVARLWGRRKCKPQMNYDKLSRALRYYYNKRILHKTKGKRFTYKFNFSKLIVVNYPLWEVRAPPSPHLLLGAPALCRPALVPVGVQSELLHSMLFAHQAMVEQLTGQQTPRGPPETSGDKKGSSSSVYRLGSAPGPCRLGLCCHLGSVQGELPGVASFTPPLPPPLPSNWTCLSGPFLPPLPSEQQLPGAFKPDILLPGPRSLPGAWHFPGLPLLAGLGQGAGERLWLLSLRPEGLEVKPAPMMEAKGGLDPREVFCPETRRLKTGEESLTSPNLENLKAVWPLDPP
The gist of the method:
as §1

In test [11] the target is T9, ETS2 (Homo sapiens, UniProt P15036 1-469).
T9 sequence: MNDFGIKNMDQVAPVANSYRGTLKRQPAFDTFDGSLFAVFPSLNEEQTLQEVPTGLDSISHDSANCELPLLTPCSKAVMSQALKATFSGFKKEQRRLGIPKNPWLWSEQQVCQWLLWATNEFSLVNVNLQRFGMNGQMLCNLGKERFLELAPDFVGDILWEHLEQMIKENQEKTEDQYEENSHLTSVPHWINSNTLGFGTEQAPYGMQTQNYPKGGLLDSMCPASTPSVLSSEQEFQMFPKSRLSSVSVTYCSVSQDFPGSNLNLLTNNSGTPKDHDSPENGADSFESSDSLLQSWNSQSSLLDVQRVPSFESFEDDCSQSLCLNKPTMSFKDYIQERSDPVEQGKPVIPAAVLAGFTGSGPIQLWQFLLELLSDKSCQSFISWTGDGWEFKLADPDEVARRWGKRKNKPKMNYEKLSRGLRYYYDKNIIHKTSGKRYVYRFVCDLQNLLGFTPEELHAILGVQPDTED
The gist of the method: as §1

For test [12], the target named is T10, ELF5 (Homo sapiens, UniProt Q9UKW6-2 1-255).
T10 sequence: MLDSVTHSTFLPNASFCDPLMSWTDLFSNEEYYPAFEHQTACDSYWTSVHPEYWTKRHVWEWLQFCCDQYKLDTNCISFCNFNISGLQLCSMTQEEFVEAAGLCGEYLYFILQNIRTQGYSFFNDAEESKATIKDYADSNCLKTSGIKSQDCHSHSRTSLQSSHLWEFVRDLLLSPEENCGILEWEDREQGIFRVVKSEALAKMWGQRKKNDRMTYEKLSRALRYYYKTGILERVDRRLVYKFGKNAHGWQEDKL
The procedure, abridged:
as §1

Test [13] has as its target T11, ETV3 (Homo sapiens, UniProt P41162-2 1-143).
T11 sequence: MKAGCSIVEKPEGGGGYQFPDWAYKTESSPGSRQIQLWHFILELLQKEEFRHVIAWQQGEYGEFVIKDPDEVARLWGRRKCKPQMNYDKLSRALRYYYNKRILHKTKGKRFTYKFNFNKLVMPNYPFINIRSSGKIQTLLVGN
The gist of the method:
as §1

ETV1, sequence (P50549 whole entry): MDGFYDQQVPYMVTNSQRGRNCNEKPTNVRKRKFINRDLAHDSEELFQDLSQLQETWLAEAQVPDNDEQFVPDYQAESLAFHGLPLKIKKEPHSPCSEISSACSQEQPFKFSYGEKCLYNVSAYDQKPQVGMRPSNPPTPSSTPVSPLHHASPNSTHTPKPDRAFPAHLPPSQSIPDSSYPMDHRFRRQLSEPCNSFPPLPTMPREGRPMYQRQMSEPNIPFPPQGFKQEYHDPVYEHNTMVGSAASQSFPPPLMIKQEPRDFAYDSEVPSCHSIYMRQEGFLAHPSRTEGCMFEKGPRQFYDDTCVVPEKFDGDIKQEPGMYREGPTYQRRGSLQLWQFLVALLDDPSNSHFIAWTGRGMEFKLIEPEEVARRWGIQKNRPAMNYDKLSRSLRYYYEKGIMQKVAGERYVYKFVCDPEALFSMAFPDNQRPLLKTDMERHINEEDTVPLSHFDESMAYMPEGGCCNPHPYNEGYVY

Consider CGCACA, for which the binding signal in test [1] is 1.01 fold enrichment (6-mer frequency, TF over GST control); in test [2] it was 1.08 fold enrichment (6-mer frequency, TF over GST control); in test [3], 1.02 fold enrichment (6-mer frequency, TF over GST control); in test [4], 1.05 fold enrichment (6-mer frequency, TF over GST control); in [5] it was 1.03 fold enrichment (6-mer frequency, TF over GST control); in test [6], 1.02 fold enrichment (6-mer frequency, TF over GST control). The binding signal in test [7] is 1.02 fold enrichment (6-mer frequency, TF over GST control); in test [8], 1.01 fold enrichment (6-mer frequency, TF over GST control); in test [9] it was 1.07 fold enrichment (6-mer frequency, TF over GST control); in test [10] it was 1.04 fold enrichment (6-mer frequency, TF over GST control); in test [11] it was 1.04 fold enrichment (6-mer frequency, TF over GST control); in test [12], 1.04 fold enrichment (6-mer frequency, TF over GST control). Besides, the binding signal in test [13] was 1.03 fold enrichment (6-mer frequency, TF over GST control).
